{"source": "PubChem BioAssay AID623911", "about": "(Vanderbilt High Throughput Screening Facility, 2012)", "note": "Out of some 2,100 compounds screened, about 770 (37%) were called active.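 The calls were made as follows: active = by-eye trace score of 1 for enhancers or -1 for inhibitors, so actives lie on both sides (some results past the limit were not filed as active); inactive = score 0, or 3 fluorescent, or 4 baseline rise.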 This is one part of the list.", "data": [{"target": "G protein-activated inward rectifier potassium channel 2 (Homo sapiens) + G protein-activated inward rectifier potassium channel 1 (Homo sapiens) (UniProt P48051+P48549)", "sequence (P48051 whole entry, looked up)": "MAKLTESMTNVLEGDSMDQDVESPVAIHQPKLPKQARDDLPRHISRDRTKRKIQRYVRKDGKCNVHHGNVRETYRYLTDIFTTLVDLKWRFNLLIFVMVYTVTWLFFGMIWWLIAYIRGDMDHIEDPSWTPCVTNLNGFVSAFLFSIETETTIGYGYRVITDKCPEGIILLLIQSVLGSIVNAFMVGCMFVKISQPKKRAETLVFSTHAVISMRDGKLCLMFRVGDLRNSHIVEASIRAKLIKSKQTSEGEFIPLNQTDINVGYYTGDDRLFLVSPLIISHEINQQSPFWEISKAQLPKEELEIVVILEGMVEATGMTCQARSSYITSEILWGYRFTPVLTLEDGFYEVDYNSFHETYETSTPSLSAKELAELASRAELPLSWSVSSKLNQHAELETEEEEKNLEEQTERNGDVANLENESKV", "sequence (P48549 whole entry, looked up)": "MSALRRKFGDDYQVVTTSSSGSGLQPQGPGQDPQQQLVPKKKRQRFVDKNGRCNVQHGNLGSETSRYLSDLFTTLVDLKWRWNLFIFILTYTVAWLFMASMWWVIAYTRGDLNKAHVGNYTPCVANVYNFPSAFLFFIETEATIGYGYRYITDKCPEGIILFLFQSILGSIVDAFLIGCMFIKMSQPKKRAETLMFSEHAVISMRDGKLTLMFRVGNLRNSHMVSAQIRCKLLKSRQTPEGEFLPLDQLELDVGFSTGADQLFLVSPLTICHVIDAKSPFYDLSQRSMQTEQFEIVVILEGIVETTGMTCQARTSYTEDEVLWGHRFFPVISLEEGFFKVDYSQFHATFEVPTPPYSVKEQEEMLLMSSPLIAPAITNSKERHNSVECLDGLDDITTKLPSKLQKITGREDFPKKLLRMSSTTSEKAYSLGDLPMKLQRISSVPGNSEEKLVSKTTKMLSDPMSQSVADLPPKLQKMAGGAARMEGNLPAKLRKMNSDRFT", "assay": "GIRK1/2 thallium flux modulators, retest, confirmation, cell-based, HEK293 rmGlu8/hGIRK1/2, FluoZin-2 (AID 623911)", "details": "HEK293 rmGlu8/hGIRK1/2, thallium flux FluoZin-2; actives lie on both sides; glutamate co-added at its EC20 level", "values": [{"smiles": "O=C(c1ccccc1)N1CCCc2ccccc21", "manual score": "0 (inactive)"}, {"smiles": "CC(C)(C)c1ccc(C(=O)NC(=S)Nc2nc3c(s2)CCCC3)cc1", "manual score": "0 (inactive)"}, {"smiles": "CCn1c(=O)cc(OCC(=O)Nc2cccc(C)n2)c2ccccc21", "manual score": "0 (inactive)"}, {"smiles": "CCCCn1c(SC(C)C(N)=O)nc2cc(C(=O)OC)ccc2c1=O", "note": "(centres undefined)", "manual score": "0 (inactive)"}, {"smiles": "COc1c2occc2c(OC)c2c(=O)cc(C(F)(F)F)oc12", "manual score": "0 (inactive)"}, {"smiles": "O=C(CSc1nc2ccccc2[nH]1)NC1CCCc2ccccc21", "note": "(centres undefined)", "manual score": "0 (inactive)"}, {"smiles": "Cc1ccc(Cn2c(SCC(=O)N3CC(=O)Nc4ccccc43)nc3ccccc3c2=O)cc1", "manual score": "0 (inactive)"}, {"smiles": "S=C1Nc2ccccc2Sc2ccc(Cl)cc21", "manual score": "0 (inactive)"}, {"smiles": "CC(=O)c1ccc(OC(=O)N(c2ccccc2)c2ccccc2)cc1", "manual score": "0 (inactive)"}, {"smiles": "O=C(Nc1nnc(-c2ccc(Cl)cc2)o1)c1cccc(N2C(=O)CCC2=O)c1", "manual score": "-1 (active)"}, {"smiles": "CCCOc1cccc(C(=O)NC(=S)Nc2cccc(C(F)(F)F)c2)c1", "manual score": "0 (inactive)"}, {"smiles": "COc1ccc(-n2c(=O)[nH]cc(C(=O)Nc3ccc(NC(C)=O)cc3)c2=O)cc1", "manual score": "0 (inactive)"}, {"smiles": "CC(C)NC(=O)c1nc2ccccc2s1", "manual score": "0 (inactive)"}, {"smiles": "Cc1ccc2c(c1)NC(=O)CC(c1ccccc1)=N2", "manual score": "0 (inactive)"}, {"smiles": "CCOC(=O)c1c(CNCCN(CC)CC)n(C)c2cc(Br)c(OC)cc12", "manual score": "-1 (active)"}, {"smiles": "O=C(c1ccc2nccnc2c1)N1CCN(Cc2ccc3c(c2)OCO3)CC1", "manual score": "1 (active)"}, {"smiles": "CC1=NN(c2ccccc2)C(=O)C1C(=O)c1ccc(Cl)cc1", "note": "(centres undefined)", "manual score": "0.5 (inactive)"}, {"smiles": "COCCn1c(CN(Cc2ccccc2)Cc2ccccc2)nc2c1c(=O)n(C)c(=O)n2C", "manual score": "-1 (active)"}, {"smiles": "Cn1c(=O)c2c(nc(-n3ccnc3)n2Cc2ccccc2)n(C)c1=O", "manual score": "0 (inactive)"}, {"smiles": "CC(=O)c1sc(NC(=O)c2cc(-c3ccccc3)nn2-c2ccccc2)nc1C", "manual score": "1 (active)"}, {"smiles": "CCOc1ccc(C2=NNC(c3cccs3)=Nc3ccc(OC)cc32)cc1", "manual score": "0 (inactive)"}, {"smiles": "O=C1CN(C(=O)CSc2nc3cc(Cl)ccc3c(=O)n2Cc2ccccc2)c2ccccc2N1", "manual score": "1 (active)"}, {"smiles": "CC12CCC(C(=O)N(CSC(=S)N/N=C\\c3ccccc3)C1=O)C2(C)C", "note": "(centres undefined)", "manual score": "1 (active)"}, {"smiles": "Cc1[nH]n(-c2cccc3ccccc23)c(=O)c1/C=N/c1sc2c(c1C#N)CCC2", "manual score": "1 (active)"}, {"smiles": "CCC(C)(C)NC(=O)C(c1ccc(F)cc1)N(Cc1ccco1)C(=O)c1cnccn1", "note": "(centres undefined)", "manual score": "0 (inactive)"}, {"smiles": "CCn1c(-c2cc3ccccc3cc2O)n[nH]c1=S", "manual score": "0 (inactive)"}, {"smiles": "CSCSC1=C(C#N)C(c2ccccc2Cl)C(C(C)=O)=C(C)N1", "note": "(centres undefined)", "manual score": "-1 (active)"}, {"smiles": "Cc1cc(N2CCN(c3ccccc3)CC2)nc(NCc2ccccc2)n1", "manual score": "0 (inactive)"}, {"smiles": "O=C(NC(=S)Nc1cccc(Cl)c1N1CCCCC1)c1ccco1", "manual score": "0 (inactive)"}, {"smiles": "CCc1ccc2nc(NC(=O)c3cc(C)on3)sc2c1", "manual score": "1 (active)"}, {"smiles": "CCOc1ccccc1NC(=O)CSc1nnc(-c2ccccn2)n1Cc1ccco1", "manual score": "0 (inactive)"}, {"smiles": "O=C(Nc1nnc(-c2ccc3c(c2)CCCC3)o1)C1COc2ccccc2O1", "note": "(centres undefined)", "manual score": "1 (active)"}, {"smiles": "CCN(C(=O)CSc1nc2ccccc2n1CCc1ccccc1)C1CCS(=O)(=O)C1", "note": "(centres undefined)", "manual score": "0 (inactive)"}, {"smiles": "COc1ccc(C(=S)Nc2ccc(N(C)C)cc2)cc1", "manual score": "0 (inactive)"}, {"smiles": "Cc1ccc(NC(=O)Cc2c(Cl)cccc2Cl)cc1S(=O)(=O)N(C)C", "manual score": "1 (active)"}, {"smiles": "CCOC(=O)c1ccc(NC(=S)NC2CCCC2)cc1", "manual score": "1 (active)"}, {"smiles": "Cc1[nH]n(-c2ccccc2)c(=O)c1/C=N/c1ccccn1", "manual score": "0 (inactive)"}, {"smiles": "CCCCn1c(N)c(C(=S)NC(=O)CC(C)(C)C)c(=O)n(C)c1=O", "manual score": "1 (active)"}, {"smiles": "S=c1[nH]nc(-c2ccc(Br)o2)n1Cc1ccccc1", "manual score": "1 (active)"}, {"smiles": "CC(C)(C)c1ccc(-c2n[nH]c(=S)n2C2CCCC2)cc1", "manual score": "0 (inactive)"}, {"smiles": "COc1ccc(/C=C/C(=O)N2CCN(S(=O)(=O)/C=C/c3ccccc3)CC2)cc1OC", "manual score": "0 (inactive)"}, {"smiles": "CSc1nc(-c2ccccc2)[nH]c(=S)c1C(C)=O", "manual score": "1 (active)"}, {"smiles": "O=C(COc1ccc(Br)cc1Br)NC(=S)N1CCCc2ccccc21", "manual score": "0 (inactive)"}, {"smiles": "C=CCOc1cccc(C2C(C(=O)c3ccc(C)o3)=C(O)C(=O)N2c2nccs2)c1", "note": "(centres undefined)", "manual score": "3 (inactive)"}]}]}
